Measurements as given in PubChem BioAssay AID485294 (National Center for Advancing Translational Sciences (NCATS), 2010).
In all, about 370,000 compounds went through this assay and about 150 (0.041%) were called active. Inconclusive results (about 14%) are left out. Calls follow the shape of the dose curve; as a rule, active = well fitted inhibition curve with a large enough effect; inconclusive = small, poorly fitted or top-dose-only effect; inactive = flat fitted curve, though single readings scatter. The entries come from a sample that favours actives as a whole. Where a call stands in place of a potency, no number is given.

Target: Beta-lactamase (Escherichia coli (strain K12)) (UniProt P00811)
Sequence (P00811 whole entry, looked up): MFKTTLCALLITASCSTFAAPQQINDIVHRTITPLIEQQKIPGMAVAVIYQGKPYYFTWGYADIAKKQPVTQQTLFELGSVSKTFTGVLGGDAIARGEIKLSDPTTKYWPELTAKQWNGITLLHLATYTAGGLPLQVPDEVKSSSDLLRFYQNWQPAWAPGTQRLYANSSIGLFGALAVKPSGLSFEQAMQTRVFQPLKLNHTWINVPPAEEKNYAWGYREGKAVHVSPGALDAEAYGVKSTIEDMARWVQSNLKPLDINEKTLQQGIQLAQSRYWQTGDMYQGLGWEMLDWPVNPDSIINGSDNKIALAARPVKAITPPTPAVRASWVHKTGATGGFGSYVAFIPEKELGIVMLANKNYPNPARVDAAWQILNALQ
Assay: qHTS Inhibitors of AmpC Beta-Lactamase (assay with detergent); also: nearly all actives have a fitted effect of over 25% in size
Conditions: AmpC hydrolysis of nitrocefin, absorbance 480 nm, 0.01% Triton; series mostly up to 114 µM
Description: NIH Molecular Libraries Probe Production Network [MLPCN] NIH Chemical Genomics Center [NCGC] Assay Provider: Professor Brian Shoichet, UCSF Assay Overview: This aggregation profiling approach exploits the sensitivity of aggregate formation to detergent. Inhibition of b-lactamase is measured in the presence and absence of 0.01% Triton X-100. This particular assay had the prescence of 0.01% Triton X-100. See Pubchem assay "Promiscuous and Specific Inhibitors of AmpC Beta-Lactamase (assay without detergent)" for related screen. Compounds that inhibit only in the absence of detergent are considered likely promiscuous aggregators. A screen of 1,030 compounds was performed in Brian Shoichet's lab in 96-well format. AmpC activity was measured by following the absorbance at 480 nm. Nitrocefin is a chromogenic substrate: while nitrocefin is yellow (lmax 390 nm), the product of its hydrolysis is red (lmax 486 nm, 17,000 M-1). AmpC beta lactamase was provided by Shoichet Lab, UCSF.
Buffer: 20 mM phosphate buffer, pH 7.0 Triton X-100: No Detergent screen: 0.0001%, Detergent screen: 0.01%. Reagents/Controls: Buffer in columns 3 and 4 as negative control (no enzyme). 5.3 nM AmpC in columns 1, 2, 5-48. Titration of UCSF compound 9 control (from 10 mM, then 1:2) pin-transferred to column 2. Column 1 is neutral (100% activity). Assay Steps: Six uL of reagents were dispensed to 1536-well Greiner black clear bottom plates. Compounds and controls (23 nL) were transferred via Kalypsys PinTool. The plates were incubated for 15 min at room temperature, and then 2 uL of 800 uM solution of nitrocefin was added to start the reaction. The plates were immediately transferred to and read every 20 seconds for 4 min on ViewLux (Perkin-Elmer) High-throughput CCD imager using 480 nm absorbance protocol. During dispense, reagent bottles were kept submerged into 4 deg C water bath. Keywords: NIH Roadmap, MLSCN, MLI, MLSMR, qHTS, NCGC, AmpC Beta-Lactamase, Aggregation
Potency is read from the fitted curve at half-maximal effect.

SMILES | Potency
CCn1cc(C(=O)N2CCN(c3cc(C)ccc3C)CC2)c(=O)c2cc(S(=O)(=O)N(C)C3CCCCC3)ccc21 | inactive
COc1ccccc1-c1cc2nc(C)c(CCC(=O)NC3CCCCC3)c(C)n2n1 | inactive
CNc1ccc(-c2nc(-c3ccco3)no2)cc1[N+](=O)[O-] | inactive
O=P(O)(CN1CCCCC1)CN1CCCCC1 | inactive
COc1ccc(CCNC(=O)Cn2c(=O)cc(C(F)(F)F)c3c(C)nn(C)c32)c(OC)c1 | inactive
O=C(CN1CCCC1)N1CCN(c2ccccc2)CC1 | inactive
O=c1cc2nc(-c3ccccc3)nc(SCCOc3ccc(Cl)cc3)n2[nH]1 | inactive
Cc1oc2ncnc(N3CCOCC3)c2c1C(=O)NCCc1ccccc1 | inactive
CCOC(=O)c1ccc(N2C(=O)c3n[nH]c(C)c3C2c2ccc(O)c(OC)c2)cc1 (stereo not given) | inactive
Cc1oc2ncn(CC(C)C)c(=O)c2c1C(=O)N1CCN(c2ccccc2F)CC1 | inactive
O=C(CCc1ccccc1)NCc1ccc2c(c1)CCN2C(=O)c1ccccc1 | inactive
Nc1ccc2nc3c(=O)[nH]c(=S)[nH]c3nc2c1 | 50.1 µM (active)
COc1cc(NC(=O)Cn2c(=O)n(Cc3ccco3)c(=O)c3oc4ccccc4c32)cc(OC)c1 | inactive
Cc1ccc(OCCSc2nc(-c3cccs3)nc3cc(=O)[nH]n23)cc1Cl | inactive
Fc1ccc(CSc2nc(NCc3ccccc3)c3ccccc3n2)cc1 | inactive
CCOC(=O)c1ccc(N2C(=O)c3[nH]nc(-c4ccccc4)c3C2c2ccc(C(C)C)cc2)cc1 (stereo not given) | inactive
CC(C)c1ccc(NS(=O)(=O)c2ccc3[nH]cc(C(=O)NC4CCCC4)c(=O)c3c2)cc1 | inactive
COc1ccc(-c2cc(C(F)(F)F)nc(SCC(=O)N(C)Cc3ccccc3)n2)cc1OC | inactive
CC(=O)c1cccc(NC(=O)CSc2nc3c(c(=O)[nH]2)CCC3)c1 | inactive
CC1CCC(N2CC(=O)N(CCC3=CCCCC3)C(c3ccc(F)cc3)C2=O)CC1 (stereo not given) | inactive
